A selection: hits, their analogues and other compounds. The true share with any hit is near 9.9%.
ALDH1A1 block: blocks purified human ALDH1A1 activity; P00352; Purified ALDH1A1, NADH fluorescence, propionaldehyde substrate; Potency, µM (doses to about 75.3 µM), inactives show top-dose activity, negative = inhibition, usual class: inhibitors; 220,000 compounds, 7.3% hits; active = well fitted inhibition curve with a large enough effect, not every such curve was filed as active; inconclusive = small, poorly fitted or top-dose-only effect, or another doubt; inactive = no such curve, though single readings can be large or run the other way;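 also: plate controls were no enzyme wells and a reference inhibitor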
Target sequence (P00352 whole entry, looked up): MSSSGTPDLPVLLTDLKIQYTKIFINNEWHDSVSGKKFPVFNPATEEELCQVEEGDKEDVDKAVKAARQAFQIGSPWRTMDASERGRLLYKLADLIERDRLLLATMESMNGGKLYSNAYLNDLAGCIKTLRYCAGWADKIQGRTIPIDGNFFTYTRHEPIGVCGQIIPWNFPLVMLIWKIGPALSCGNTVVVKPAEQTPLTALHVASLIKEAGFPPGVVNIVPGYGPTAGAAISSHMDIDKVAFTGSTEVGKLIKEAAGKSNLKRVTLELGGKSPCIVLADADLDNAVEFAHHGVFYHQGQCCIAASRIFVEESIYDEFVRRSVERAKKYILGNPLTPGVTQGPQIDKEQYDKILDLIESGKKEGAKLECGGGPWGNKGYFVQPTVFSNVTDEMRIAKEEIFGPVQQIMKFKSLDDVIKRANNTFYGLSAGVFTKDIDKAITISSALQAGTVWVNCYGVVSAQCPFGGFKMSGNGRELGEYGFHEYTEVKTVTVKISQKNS
KDM4E inh: inhibitors of human JMJD2E histone demethylase. JMJD2E catalytic domain, FDH-coupled NADH fluorescence (FDH is formaldehyde dehydrogenase). Potency, µM (doses to about 57.1 µM), without a hit: at the top dose activity change, negative = inhibition, actives largely listed as inhibitors. 230,000 compounds, 1.6% hits. B2RXH2; active = well fitted inhibition curve with a large enough effect, not every such curve was filed as active; inconclusive = small, poorly fitted or top-dose-only effect, or another doubt; inactive = no such curve, though single readings can be large or run the other way;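 also: 0% = wells with enzyme and -100% = buffer wells without enzyme; nearly all actives have a fitted effect of over 50% in size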
HPGD block: inhibitors of human 15-hydroxyprostaglandin dehydrogenase (HPGD). purified HPGD, NADH fluorescence kinetic, PGE2 substrate. Potency, µM, without a hit: top-dose activity change, negative = inhibition, actives largely listed as inhibitors. 150,000 compounds, 4.3% hits; active = well fitted inhibition curve with a large enough effect, not every such curve was filed as active; inconclusive = small, poorly fitted or top-dose-only effect, or another doubt; inactive = no such curve, though single readings can be large or run the other way
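NADH formation kinetics: reaction with 30 uM PGE2 and 1 mM NAD+ (final), 20 nM enzyme, Tris-HCl pH 8 with Tween 20, after 15 min compound preincubation at room temperature. Fluorescence change, last versus first of five reads.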
Tau fluor cs: counter-screen for tau fibril formation inhibitors; tau K18 P301L Alexa594 fluorescence, heparin fibrillization; 280,000 compounds, 0.93% hits; Potency, µM (doses to about 57.7 µM), inactives show at the top dose activity change, negative = decrease; also: nearly all actives have a fitted effect of over 55% in size
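Human tau K18 P301L (15 uM unlabeled, 0.24 uM Alexa 594-labeled) in 100 mM sodium acetate pH 7 with 20 uM heparin, 6 hr at 37 C. ThT 30 uM added, 1 hr ambient; Alexa 594 FP and total fluorescence read at 555/632 nm.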
Tau fibril ThT: inhibitors of human tau fibril formation, thioflavin T binding | Potency, µM (doses to about 57.4 µM), without a hit: at the top dose activity, negative = inhibition, actives largely listed as inhibitors | AID 1460 | 270,000 compounds, 2.1% hits | recombinant tau K18 P301L, heparin-induced fibrillization, ThT fluorescence | P10636; also: nearly all actives have a fitted effect of over 55% in size
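Fibril formation assay: tau K18 P301L at 15 uM with trace Alexa 594 label, heparin inducer 20 uM, pH 7 sodium acetate buffer, 37 C for 6 hr; endpoint ThT signal.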
Tau FP inhib: tau fibrillization inhibition (FP); K18 P301L tau heparin fibrillization, Alexa594 FP, 6 h; Potency, µM (highest dose often 57.7 µM), inactives show at the top dose activity, negative = inhibition, hits mostly inhibitors; 280,000 compounds, 0.39% hits; also: nearly all actives have a fitted effect of over 55% in size
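Steps: dispense K18 P301L tau (15 uM plus 0.24 uM Alexa 594 tracer, final) in pH 7 sodium acetate; add compound; add heparin (20 uM final); incubate 6 hr, 37 C; add ThT (30 uM final); after 1 hr ambient, read FP.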
* = called active by the depositor; ? = inconclusive; / = not tested or not shown; [ ] = dose if it differs, or a comment. Unless noted, calls follow the shape of the dose curve; as a rule, active = well fitted curve in the direction sought with a large enough effect; inconclusive = small, poorly fitted or top-dose-only effect, or another doubt; inactive = no such curve, though single readings can be large; an effect the other way counts as inactive or inconclusive. Unless noted, % is scaled to controls: 0 for no effect and ±100 for the full control effect; potency is read from the fitted curve at half-maximal effect.

SMILES	ALDH1A1 block	KDM4E inh	HPGD block	Tau fluor cs	Tau fibril ThT	Tau FP inhib
O=C(CC1C(=O)NCCN1Cc1cccc(Oc2ccccc2)c1)NCCc1cnccn1 (stereo unspecified)	?	?	/	-10%	?	-3%
Cn1ncc([N+](=O)[O-])c1C(=O)N/N=C/c1cccc([N+](=O)[O-])c1	-8%	-14%	/	-2%	-6%	13%
CC1CCCC(NC(=O)COC(=O)[C@@H](NC(=O)c2ccco2)C(C)C)C1C (stereo partly specified)	?	-7%	/	-5%	-5%	-4%
Cc1ccc(S(=O)(=O)N2CCN(C(C(=O)Nc3ccc(F)cc3)c3ccccc3)CC2)cc1 (stereo unspecified)	?	2%	-4%	-21%	-6%	-8%
Cc1cccc(NC(=O)CCCCCN2C(=O)c3ccccc3C2=O)n1	?	11%	25µM*	9%	7%	3%
CO[C@@H]1/C=C\CC(=O)N[C@@H](C)C(=O)OC[C@@H](OC)[C@H](C)CCCC(=O)OC[C@H]1C	-2%[13.5 µM]	/	/	-10%[11.6 µM]	-8%[11.5 µM]	2%[11.6 µM]
COc1ccccc1N=c1oc2cc(O)ccc2cc1C(N)=O	?	?	?	-25%	?	5%
O=C(COc1ccc([N+](=O)[O-])cc1)Nc1cccc2cccnc12	/	/	/	-17%	-8%	-2%
O=C(Nc1nc2ccsc2c(=O)s1)c1ccc(Cl)cc1	/	5%	/	13%	/	-1%
CCOC(=O)c1ccc(NC(=O)Cn2ncc3c(C)n(Cc4ccccc4F)c(C)c3c2=O)cc1	/	/	/	-14%	0%	-15%
CCOc1ccc(CNC(=O)C2CCN(C(=O)c3sccc3-n3cccc3)CC2)cc1	/	/	/	-10%	-10%	1%
COc1ccc(CNc2ccc(-c3ccccc3OC)nn2)cc1	-9%	3%	16µM*	-7%	-15%	-1%
O=C(CC1Sc2ncnn2C1=O)Nc1ccc(Cl)cc1 (stereo unspecified)	7.9µM*	1.6µM*	/	-12%	?	-9%
Cc1ccccc1CSCCNS(C)(=O)=O	-7%	-3%	2%	-3%	-5%	0%
COCCCNC(=O)c1ccc(C2SCC(=O)N2Cc2ccco2)cc1 (stereo unspecified)	?	2%	/	-3%	-9%	1%
Cc1c(-n2c(SCC(=O)C(C)(C)C)nc3ccccc3c2=O)c(=O)n(-c2ccccc2)n1C	5%	3%	/	6%	-2%	4%
O=C(O)CCCCCn1c(O)c(C=C2N=c3ccccc3=N2)sc1=S	-15%	-2%	?	?	13µM*	18%
COc1ccc(S(=O)(=O)NCCc2nnc3ccc(SCC(=O)Nc4ccc(C(F)(F)F)cc4)nn23)cc1	/	/	/	-24%	-1%	1%
C=CCN1C(=O)C(O)(CC(=O)c2ccc(-n3cccc3)cc2)c2ccccc21 (stereo unspecified)	0.5µM*	-27%	-17%	-10%	-13%	3%
CCO[C@@H]1OC(C(=O)Nc2ccccc2)=C[C@H](c2csc3ccccc23)[C@H]1CCCO	-5%	6%	/	-20%	-8%	-13%
CCN(CC)S(=O)(=O)c1ccc(C(=O)NCc2n[nH]c(=S)n2-c2ccc(Cl)c(Cl)c2)cc1	1.4µM*	15%	/	-18%	-1%	8%
O=C(CNC(=O)c1ccccc1C(=O)O)c1ccccc1	25µM*	-6%	-6%	-2%	-20%	2%
CCOC(=O)C1=C(C)Nc2nc(=S)[nH]n2C1c1ccc(Cl)cc1 (stereo unspecified)	?	1%	11µM*	-11%	?	-7%
CCN(C(=O)c1cc2c(s1)-c1c(C)cccc1OC2)c1cc(C)ccc1C	/	/	/	-27%	?	-1%
Cc1ccc(C(=O)NCC2CCCO2)cc1[N+](=O)[O-] (stereo unspecified)	4%	3%	-25%	-5%	-6%	-8%
O=[N+]([O-])c1cc(S(=O)(=O)C(F)(F)F)ccc1Sc1nc2ccccc2s1	-15%	-11%	25µM*	13µM*[quencher]	16µM*	-13%

Bioassay records (PubChem)
